# The supplement of paper PMC10849652
# About 7,900 targets were measured; listed, in parts, are those with a hit and a random draw of the rest. About 0.6% of all pairs of compound and target were hits. A number with no mark means an inactive call.
# Compound: c1ccc([C@@H]2C[C@H]2NC2CCNCC2)cc1
# Experiment: log2 fold change, soluble protein after heating vs DMSO (PISA); higher = thermal stabilisation; K562 cells, 10 uM, 30 min; active = over 0.2 and 3.5 SD of the protein, either way, in both replicates (recomputed)
# Procedure, shortened: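 Quantification of soluble protein used TMTpro 16plex LC-MS/MS, with channel sums equalised. Samples were the supernatant after 21,000xg for 90 min of pooled aliquots from K562 cells (2×10^6 cells/mL) treated with 10 μM compound for 30 min, heated for 3 min over 48°C-58°C, and extracted in PBS with 0.5% NP-40 at 4°C. Values, from duplicates, describe thermal stability against control samples on a log2 fold-change scale.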
# UniProt Q9UIB8, sequence (Q9UIB8 whole entry, looked up): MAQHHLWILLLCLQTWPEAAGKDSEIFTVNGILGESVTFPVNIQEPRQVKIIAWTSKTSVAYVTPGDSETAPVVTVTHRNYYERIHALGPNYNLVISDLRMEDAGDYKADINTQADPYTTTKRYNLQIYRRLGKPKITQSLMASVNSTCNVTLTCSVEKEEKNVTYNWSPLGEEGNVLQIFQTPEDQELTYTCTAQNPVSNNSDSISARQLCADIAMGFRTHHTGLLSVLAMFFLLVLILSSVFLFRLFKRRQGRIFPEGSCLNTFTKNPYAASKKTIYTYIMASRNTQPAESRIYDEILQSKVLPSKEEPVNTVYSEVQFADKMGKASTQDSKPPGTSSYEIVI
# UniProt Q6P5X5, sequence (Q6P5X5 whole entry, looked up): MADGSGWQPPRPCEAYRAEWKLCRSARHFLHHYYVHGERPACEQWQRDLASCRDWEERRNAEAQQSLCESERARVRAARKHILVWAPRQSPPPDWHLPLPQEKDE
# UniProt Q8WUD6, sequence (Q8WUD6 whole entry, looked up): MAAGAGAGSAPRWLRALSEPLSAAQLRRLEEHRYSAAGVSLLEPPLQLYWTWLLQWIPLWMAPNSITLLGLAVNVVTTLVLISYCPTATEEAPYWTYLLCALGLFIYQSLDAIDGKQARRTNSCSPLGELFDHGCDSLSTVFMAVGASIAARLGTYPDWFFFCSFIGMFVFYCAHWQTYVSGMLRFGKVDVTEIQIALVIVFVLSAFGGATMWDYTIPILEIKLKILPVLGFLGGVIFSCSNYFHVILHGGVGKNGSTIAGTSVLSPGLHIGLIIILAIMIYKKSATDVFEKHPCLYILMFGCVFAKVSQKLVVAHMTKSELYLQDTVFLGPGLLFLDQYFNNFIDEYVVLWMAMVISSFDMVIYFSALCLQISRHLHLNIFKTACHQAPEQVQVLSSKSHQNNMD
# UniProt Q9HCH3, sequence (Q9HCH3 whole entry, looked up): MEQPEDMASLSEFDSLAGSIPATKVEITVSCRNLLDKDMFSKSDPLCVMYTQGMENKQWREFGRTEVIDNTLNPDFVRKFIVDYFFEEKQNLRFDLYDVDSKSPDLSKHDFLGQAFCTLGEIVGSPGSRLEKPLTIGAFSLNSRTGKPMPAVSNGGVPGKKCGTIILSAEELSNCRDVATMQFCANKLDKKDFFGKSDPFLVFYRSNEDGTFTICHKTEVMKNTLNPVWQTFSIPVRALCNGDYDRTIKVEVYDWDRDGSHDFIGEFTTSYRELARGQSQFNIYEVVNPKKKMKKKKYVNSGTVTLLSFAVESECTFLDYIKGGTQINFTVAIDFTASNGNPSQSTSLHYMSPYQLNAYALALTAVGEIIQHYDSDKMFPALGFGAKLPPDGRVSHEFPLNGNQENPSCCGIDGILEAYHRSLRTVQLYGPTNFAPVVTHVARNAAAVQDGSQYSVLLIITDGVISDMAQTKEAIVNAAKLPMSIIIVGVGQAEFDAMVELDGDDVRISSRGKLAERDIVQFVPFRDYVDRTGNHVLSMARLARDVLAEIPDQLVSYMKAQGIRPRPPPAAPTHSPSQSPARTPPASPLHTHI
# UniProt Q9UJA2, sequence (Q9UJA2 whole entry, looked up): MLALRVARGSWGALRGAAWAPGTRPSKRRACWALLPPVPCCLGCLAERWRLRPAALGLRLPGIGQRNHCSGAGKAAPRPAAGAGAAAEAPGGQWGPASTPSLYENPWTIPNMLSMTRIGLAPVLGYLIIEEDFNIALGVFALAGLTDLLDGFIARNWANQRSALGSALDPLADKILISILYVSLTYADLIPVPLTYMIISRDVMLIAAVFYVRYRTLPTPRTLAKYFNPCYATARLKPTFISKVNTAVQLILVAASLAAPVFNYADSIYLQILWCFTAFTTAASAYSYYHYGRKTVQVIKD
# UniProt P55211, sequence (P55211 whole entry, looked up): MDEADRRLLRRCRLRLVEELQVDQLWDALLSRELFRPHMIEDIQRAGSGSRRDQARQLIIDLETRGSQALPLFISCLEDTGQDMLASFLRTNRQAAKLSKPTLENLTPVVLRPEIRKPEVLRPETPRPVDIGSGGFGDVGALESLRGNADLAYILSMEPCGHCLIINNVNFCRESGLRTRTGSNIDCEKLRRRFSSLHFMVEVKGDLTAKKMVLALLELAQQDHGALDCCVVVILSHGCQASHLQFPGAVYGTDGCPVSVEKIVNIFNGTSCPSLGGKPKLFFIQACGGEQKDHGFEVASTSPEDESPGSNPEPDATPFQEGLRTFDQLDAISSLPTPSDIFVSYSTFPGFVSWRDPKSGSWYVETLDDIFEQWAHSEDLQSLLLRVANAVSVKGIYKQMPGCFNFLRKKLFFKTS
# UniProt Q9BWU1, sequence (Q9BWU1 whole entry, looked up): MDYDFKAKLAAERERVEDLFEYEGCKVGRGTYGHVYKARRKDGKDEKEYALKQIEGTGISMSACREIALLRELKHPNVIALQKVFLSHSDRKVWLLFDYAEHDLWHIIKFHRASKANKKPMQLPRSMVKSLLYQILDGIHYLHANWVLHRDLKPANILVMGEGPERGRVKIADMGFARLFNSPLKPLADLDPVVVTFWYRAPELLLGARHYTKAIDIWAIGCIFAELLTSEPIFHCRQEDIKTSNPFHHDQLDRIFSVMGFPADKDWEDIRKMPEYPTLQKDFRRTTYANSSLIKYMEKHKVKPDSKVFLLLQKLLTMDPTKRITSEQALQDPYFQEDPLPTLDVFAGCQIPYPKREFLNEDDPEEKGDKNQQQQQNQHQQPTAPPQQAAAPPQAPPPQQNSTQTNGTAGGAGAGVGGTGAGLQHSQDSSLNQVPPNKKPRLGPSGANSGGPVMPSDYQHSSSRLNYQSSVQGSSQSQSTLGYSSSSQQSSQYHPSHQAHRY
# UniProt Q5BKX5, sequence (Q5BKX5 whole entry, looked up): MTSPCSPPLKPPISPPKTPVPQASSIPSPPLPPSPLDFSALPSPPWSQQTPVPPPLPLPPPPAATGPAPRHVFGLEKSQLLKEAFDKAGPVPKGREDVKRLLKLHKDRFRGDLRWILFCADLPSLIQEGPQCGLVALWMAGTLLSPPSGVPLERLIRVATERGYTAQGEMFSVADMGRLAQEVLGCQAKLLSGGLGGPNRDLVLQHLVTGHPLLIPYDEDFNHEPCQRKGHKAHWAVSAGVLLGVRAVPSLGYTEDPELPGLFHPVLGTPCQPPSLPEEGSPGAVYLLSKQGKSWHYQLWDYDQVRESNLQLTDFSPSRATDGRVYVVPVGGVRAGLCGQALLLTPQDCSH
# UniProt P51911, sequence (P51911 whole entry, looked up): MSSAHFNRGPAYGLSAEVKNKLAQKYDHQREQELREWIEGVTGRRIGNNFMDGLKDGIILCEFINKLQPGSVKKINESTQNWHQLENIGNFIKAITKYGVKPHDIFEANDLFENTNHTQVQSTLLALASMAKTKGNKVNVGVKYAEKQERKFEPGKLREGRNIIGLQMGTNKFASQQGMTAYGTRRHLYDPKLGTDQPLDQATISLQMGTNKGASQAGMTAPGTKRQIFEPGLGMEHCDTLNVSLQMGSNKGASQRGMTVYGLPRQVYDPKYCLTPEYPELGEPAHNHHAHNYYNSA
# UniProt Q13111, sequence (Q13111 whole entry, looked up): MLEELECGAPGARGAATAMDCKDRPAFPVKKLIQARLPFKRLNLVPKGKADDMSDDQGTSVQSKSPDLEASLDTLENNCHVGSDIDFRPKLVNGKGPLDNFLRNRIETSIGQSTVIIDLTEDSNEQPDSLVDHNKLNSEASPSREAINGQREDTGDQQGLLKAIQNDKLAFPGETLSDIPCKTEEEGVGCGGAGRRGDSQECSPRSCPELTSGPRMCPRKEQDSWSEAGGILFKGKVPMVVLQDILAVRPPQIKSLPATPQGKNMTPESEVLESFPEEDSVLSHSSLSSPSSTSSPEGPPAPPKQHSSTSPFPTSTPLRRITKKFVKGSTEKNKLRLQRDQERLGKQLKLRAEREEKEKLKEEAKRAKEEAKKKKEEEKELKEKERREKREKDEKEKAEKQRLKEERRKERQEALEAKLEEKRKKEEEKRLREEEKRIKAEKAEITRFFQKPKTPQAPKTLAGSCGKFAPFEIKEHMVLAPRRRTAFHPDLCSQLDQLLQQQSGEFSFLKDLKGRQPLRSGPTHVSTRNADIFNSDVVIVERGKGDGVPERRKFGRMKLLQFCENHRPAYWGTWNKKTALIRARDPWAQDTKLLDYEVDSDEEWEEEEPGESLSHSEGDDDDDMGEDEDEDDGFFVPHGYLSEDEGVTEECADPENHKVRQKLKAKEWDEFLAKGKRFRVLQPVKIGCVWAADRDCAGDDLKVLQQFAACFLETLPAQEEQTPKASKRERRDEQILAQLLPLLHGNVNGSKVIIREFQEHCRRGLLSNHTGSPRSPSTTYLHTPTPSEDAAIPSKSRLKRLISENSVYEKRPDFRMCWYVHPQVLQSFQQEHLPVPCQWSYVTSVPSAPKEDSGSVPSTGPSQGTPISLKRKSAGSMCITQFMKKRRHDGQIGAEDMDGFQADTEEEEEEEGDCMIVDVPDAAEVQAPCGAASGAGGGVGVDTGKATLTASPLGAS
# UniProt O75956, sequence (O75956 whole entry, looked up): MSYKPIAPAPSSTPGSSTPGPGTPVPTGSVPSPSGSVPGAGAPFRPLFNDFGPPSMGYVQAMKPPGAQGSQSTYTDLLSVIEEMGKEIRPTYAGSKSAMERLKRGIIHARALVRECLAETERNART
# UniProt Q14061, sequence (Q14061 whole entry, looked up): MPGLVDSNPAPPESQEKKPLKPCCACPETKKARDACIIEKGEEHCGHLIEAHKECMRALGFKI
# UniProt Q9P0B6, sequence (Q9P0B6 whole entry, looked up): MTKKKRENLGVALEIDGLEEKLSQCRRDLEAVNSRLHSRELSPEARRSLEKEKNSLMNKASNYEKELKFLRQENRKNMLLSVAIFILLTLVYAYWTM
# UniProt Q9Y2V0, sequence (Q9Y2V0 whole entry, looked up): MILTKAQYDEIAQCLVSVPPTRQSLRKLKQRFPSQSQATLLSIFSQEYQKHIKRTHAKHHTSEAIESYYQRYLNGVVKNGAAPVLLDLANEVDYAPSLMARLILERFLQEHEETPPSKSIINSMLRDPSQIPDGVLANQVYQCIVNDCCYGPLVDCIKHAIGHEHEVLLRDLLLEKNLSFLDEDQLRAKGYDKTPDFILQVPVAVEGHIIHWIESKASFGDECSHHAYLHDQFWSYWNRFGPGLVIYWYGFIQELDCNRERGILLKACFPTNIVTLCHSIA
row,Target,log2 fold change
1,CD84 (UniProt Q9UIB8),0.086
2,COMMD3-BMI1 (UniProt R4GMX3),0.154
3,CDK2AP2 (UniProt O75956),0.012
4,CDK19 (UniProt Q9BWU1),0.019
5,CNN1 (UniProt P51911),0.156
6,CCDC167 (UniProt Q9P0B6),0.073
7,C15orf41 (UniProt Q9Y2V0),0.149
8,CHPT1 (UniProt Q8WUD6),0.11
9,CDCA2 (UniProt Q69YH5),-0.077
10,CRLS1 (UniProt Q9UJA2),0.003
11,COX17 (UniProt Q14061),-0.085
12,CASP9 (UniProt P55211),0.12
13,CLCN5 isoform 2 (UniProt P51795),-0.053
14,C19orf54 (UniProt Q5BKX5),0.114
15,CPNE5 (UniProt Q9HCH3),-0.035
16,C22orf39 (UniProt Q6P5X5),-0.037
17,CLASP2 (UniProt O75122),-0.222
18,COG2 (UniProt Q14746),-0.004
19,CHAF1A (UniProt Q13111),-0.045
